The record followed here is ChEMBL document CHEMBL1157539, “Thousands of chemical starting points for antimalarial lead identification” (Nature, 2010).

The first experiment has as its system Plasmodium falciparum. The experiment can be described thus: GSK_TCMDC: Inhibition of Plasmodium falciparum Dd2 in whole red blood cells, using parasite LDH activity as an index of growth. Test compounds present at 2uM. It counts as functional.
`O=C(NCc1ccco1)c1ccc(S(=O)(=O)c2ccc(Cl)cc2)cc1` returned an Inhibition of 95%. Still for that read-out and setting: the value for `COc1cccc(-c2ccc3c(-c4ccc(F)cc4)cnc(N)c3c2)c1.O=CO` was 70%; that for `COc1ccc2c(=NN=Cc3ccccc3Cl)cc(C)[nH]c2c1` was 99%. Still for that read-out and setting: the value for `COc1cccc(NC(=O)Nc2ccc(C)c(-c3ccc(C(=O)Nc4ccncc4)cc3)c2)c1` was 64%.

In another experiment the test system is HepG2. The experiment can be described thus: GSK_TCMDC: Percent inhibition of human HepG2 cell line. Test compounds present at 10uM. The class given is functional.
As to `O=C(Nc1cccc(CN2CCCN(Cc3ccccc3)CC2)c1)c1cc2ccccc2s1.O=C(O)C(F)(F)F`, the Inhibition came to 41%. Same read-out and setting: the value for `CCCCCn1c(Sc2ccc(C#N)c([N+](=O)[O-])c2)nnc1-c1cccc(Cl)c1` was 4%. Still for that read-out and setting: next, `Cl.N#Cc1ccc2c(c1)CN(CCC1CCC(NC(=O)c3cc4cnccc4[nH]3)CC1)CC2` (centres undefined): 13%; `O=C(Cn1c(SCc2cccc(F)c2F)cc(=O)c2ccccc21)N(CCCn1ccnc1)Cc1ccc(-c2ccc(C(F)(F)F)cc2)cc1`: 21%. Consider `CCCCCN(C(=O)Nc1cc(C(F)(F)F)cc(C(F)(F)F)c1)C(C)c1nc2ccccc2c(=O)n1CC` (centres undefined), for which the Inhibition worked out at 0%.

For `CCN(CC)CCCC(C)N/C(=N\c1ccccc1Br)Nc1ccc(C#N)cc1O` (centres undefined), the Inhibition amounted to 4%. With `Br.CC1(C)NC(N)=NC(=N)N1OCCCCCCOc1ccc(Cl)c2ccccc12`, the Inhibition is listed as 62%. The same measure, in the same setting: next, `COc1ccc(CNCc2ccc(-c3ccc(-c4nc5cccc(C)c5[nH]4)cc3)cc2)cc1.O=C(O)C(F)(F)F`: 53%; `CCCc1nc2c(N3CCCN(C(=O)NC4CCCCC4)CC3)cccc2n1Cc1ccccn1`: 10%; `c1cncc(-c2cc(N3CCCCC3)nc(-c3ccncc3)n2)c1`: 18%.

`O=C(NC1CCN(Cc2ccccc2O)C1)c1ccc(Cl)c(Cl)c1.O=C(O)C(F)(F)F` (centres undefined) showed an Inhibition of 0%.

For the molecule `CC(=O)Nc1ccc(CN2CCN(C(c3ccc(F)cc3)c3ccc(F)cc3)CC2)cc1`, the Inhibition was determined as 4%.

For the molecule `CCCCC1=CC2C(=O)C(C(=O)OC)=CN=C2C=C1OCc1ccccc1` (centres undefined), the Inhibition turned out to be 7%. The same measure, in the same setting: the value for `Cc1cccc2nc(-c3cccc(-c4cccc(C(=O)N5CCCCC5CN5CCC(O)C5)c4)c3)[nH]c12` (centres undefined) was 19%. The same measure, in the same setting: next, `C=C[C@H]1CN(CCCCCCC)CC[C@H]1C[C@@H](Cc1ccnc2ccc(OC)cc12)OC(=O)[C@](OC)(c1ccccc1)C(F)(F)F`: 12%; `Cc1cc(N2CCCCC2)nc2ccc(NC(=O)c3cncc(Br)c3)cc12`: 0%. On to `COc1ccc2c(c1)S(=O)(=O)N=C(N1CCCC1c1ccc(Cl)c(Cl)c1)N2C.O=C(O)C(F)(F)F` (centres undefined), for which the Inhibition amounted to 0%.

Molecule `COc1cc2c(C3CCN(CC4CCN(C(=O)/C=C/c5ccc(Cl)c(Cl)c5)CC4)CC3)c[nH]c2cn1` had an Inhibition of 27%. The same measure, in the same setting: next, `O=C(Nc1cccc(-c2ccc(CN3CCCC3)cc2)c1)c1ccc(Cl)cc1.O=C(O)C(F)(F)F`: 29%; `CC(C)c1ccc(NC(=O)c2ccc(CN3CCCN(CC4CCCCC4)CC3)cc2)cc1.O=C(O)C(F)(F)F`: 50%. On the same count and under the same terms, the value for `CC(=O)Nc1cccc(C(=O)Nc2cccc(-c3cccc(-c4nc5ccccc5[nH]4)c3)c2)c1` was 41%; that for `CCCCc1ccc(C(=O)NC2CCN(C[C@H](O)c3ccnc4ccc(OC)cc34)CC2)cc1` was 24%. Still for that read-out and setting: the value for `COc1ccc2ncc(F)c(CCN3C[C@H](CNCc4cc(F)c5c(c4)NC(=O)CO5)[C@H](O)C3)c2n1.Cl` was 3%; that for `Clc1ccccc1/C=C/c1cncnc1Nc1ccc2[nH]c(Cc3ccccc3)nc2c1` was 4%. For `OCC(c1ccccc1)n1c(COc2ccc(Cl)cc2)nc2c(OCCCN3CCCCC3)cccc21` (centres undefined), the Inhibition was 6%.

On to `O=C(O)C(F)(F)F.O=C1CCCN1CCCNCc1cccc(-c2cccc(-c3nc4cc(C(F)(F)F)ccc4[nH]3)c2)c1`, for which the Inhibition came to 28%.

The molecule `Cl.O=c1cc(NCCCNCc2ccc(Cl)c(Cl)c2)[nH]c2ccc(Cl)cc12` gave an Inhibition of 11%. Same read-out and setting: the value for `CCCOc1cccc(C(=O)N[C@@H](Cc2ccccc2)[C@H](O)CNCc2ccccc2OC)c1` was 11%. Still for that read-out and setting: next, `COc1cccc(C(NC(=O)c2ccccc2)c2ccc3cccnc3c2O)c1` (centres undefined): 52%; `COc1ccc(COc2cc(NCCCN)nc3ccccc23)cc1`: 3%. On the same count and under the same terms, next, `CC[C@H](C)CNC(=O)c1cncc(-c2cccc(CN(C)C3CCN(C)CC3)c2)c1.O=C(O)C(F)(F)F`: 9%; `O=c1ccc(CNc2nc(NCCc3ccccc3)nc3cc(Cl)ccc23)c[nH]1`: 21%.

Consider `COc1cccc(-c2ccc3ccnc(N)c3c2)c1.O=C(O)C(F)(F)F`, for which the Inhibition stood at 40%.

For the molecule `Cl.O=C(O[C@H]1CN[C@H](C#Cc2cc3ncnc(Nc4ccc5c(ccn5S(=O)(=O)c5cccs5)c4)c3s2)C1)N1CCOCC1`, the Inhibition was 0%. The same measure, in the same setting: the value for `O=C(CC(=O)C(F)(F)F)c1ccccc1[N+](=O)[O-]` was 65%. `Cc1ccc2c(=O)cc(CCc3cccc(F)c3F)n(CC(=O)N(Cc3ccc(-c4ccc(C(F)(F)F)cc4)cc3)C3CCN(C(C)C)CC3)c2n1.O=C(O)C(O)C(O)C(=O)O` displayed an Inhibition of 58%. Same read-out and setting: the value for `O=C(NCc1ccco1)c1ccc(S(=O)(=O)c2ccc(Cl)cc2)cc1` was 6%; that for `COc1cccc(-c2ccc3c(-c4ccc(F)cc4)cnc(N)c3c2)c1.O=CO` was 27%; that for `COc1ccc2c(=NN=Cc3ccccc3Cl)cc(C)[nH]c2c1` was 5%. In the case of `COc1cccc(NC(=O)Nc2ccc(C)c(-c3ccc(C(=O)Nc4ccncc4)cc3)c2)c1`, the Inhibition is 45%.

A word on the Inhibition: it is the drop in the measured response relative to a control, in per cent.
